From PubChem BioAssay come the findings set out here.

A short description of experiment [1]: inhibitors of TNFa-induced NFkB p65 translocation, primary screen, imaging, HUVEC, MLSMR starter and 10KST1 sets (AID 438;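 active means inhibition above 20% together with a positive visual image hit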;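 further: compound added about 3h40 before a 20 min TNFalpha stimulation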;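 on inhibition: signal is the nuclear over cytoplasmic p65 intensity ratio per well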). As to conditions: HUVEC TNFa-induced p65 nuclear translocation; cell count: measured here: nuclei count (cytotoxicity indicator), at 2.08 µM; inhibition: at 2 µM, stronger effect = higher value, 0% TNFa-plus-vehicle, 100% no-TNFa wells.
The nature of experiment [2]: inhibitors of mutant huntingtin aggregation, primary screen, imaging, exon1htt(103Q)mCFP cells, high-content imaging (AID 483;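 active means visual image review flags a hit and inhibition of aggregation exceeds 20%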;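 further: compound exposure lasted 3 days before fixation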;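 on nuclei count: percent of the per-plate median nuclei count of sample wells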). As to conditions: exon1htt(103Q)mCFP cell line, aggregate imaging, at 2 µM; inhibition of aggregation: stronger effect = higher value; nuclei count: measured here: cell count, toxicity.
Experiment [3] in a line: inhibitors of E-selectin induction by TNFa, primary screen, imaging, HUVEC, immunofluorescence, MLSMR starter and 10KST1 sets (AID 487;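 active means visually confirmed hit in the image check and inhibition above 20%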;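 on inhibition: signal is fraction of cell area covered by stained E-selectin grains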;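 on nuclei count: 100% = median nuclei count of all wells on the same plate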). As to conditions: HUVEC TNFalpha-induced E-selectin immunofluorescence imaging, at 2 µM; inhibition: stronger effect = higher value; nuclei count: measured here: cell number, toxicity.
The target of experiment [4] is Voltage-gated potassium channel subunit beta-2 (Rattus norvegicus) (UniProt P62483). Kind of experiment: KvBeta enzyme negative modulators, primary screen, biochemical, NADPH fluorescence (AID 622;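 active means fluorescence slope higher than the sample average by over 3 SD, cut at about -0.22 in these data, passing the limit was not always enough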;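 further: slope of raw intensity against log time taken from 70 to 1610 s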). As to conditions: recombinant KvBeta, 4-cyanobenzaldehyde reduction, at 10 µM, stronger effect = higher value.
Experiment [5] has the same target. The experiment can be described thus: KvBeta positive modulators, primary screen, biochemical, NADPH fluorescence (AID 623;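 active means NADPH fluorescence slope more negative than the mean of all samples by about 3 SD, 99.7% confidence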;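 further: fluorescence intensity change per second fitted from 20 to 320 s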). As to conditions: Recombinant KvBeta, NADPH fluorescence decrease slope, 10 min; at 10 µM; stronger effect = lower value.
In experiment [6] the target is Alpha-2C adrenergic receptor (Homo sapiens) (UniProt P18825). Kind of experiment: modulators of alpha2C/GIRK thallium flux, primary screen, cell-based, HEK293 alpha2C/GIRK1/2 (AID 624).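 Further: slope of fluorescence ratio to pre-addition baseline per second over 15 to 24 s.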 As to conditions: thallium flux BTC fluorescence, at 10 µM, actives lie on both sides.
Experiment [7] in a line: inhibitors of Sendai virus-induced IRF3 signaling, primary screen, TLR/RLR signaling modifier project, cell-based, Sendai virus stimulus, luciferase, 10K MLSCN set (AID 602276;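 active means inhibition at or above 50% at 10 µM; inactive means inhibition below 50%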;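 further: firefly luciferase from ISG56 promoter only with Renilla not read in this screen; 0% = Sendai virus plus DMSO and 100% = medium plus DMSO without virus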). As to conditions: HEK293 RL24 IRF3 luciferase reporter, at 10 µM, stronger effect = higher value.
Experiment [8] in a line: inhibitors of poly I:C-induced TLR3 signaling, primary screen, cell-based, poly I:C stimulus, luciferase, 10K MLSCN set (AID 602277;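 active means inhibition of the reporter signal at or above 50%; inactive means inhibition below 50%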). The note with it: HEK293-TLR3 RL24 IRF3 luciferase reporter, at 10 µM, stronger effect = higher value.

Active and inactive are the calls of the source.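 How the source made its calls, unless noted: active means fluorescence slope after compound addition differing from the mean of all screened samples at 99.7% confidence, in either direction; inactive means the rest.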

Voltage-gated potassium channel subunit beta-2 (Rattus norvegicus), sequence (P62483 whole entry, looked up): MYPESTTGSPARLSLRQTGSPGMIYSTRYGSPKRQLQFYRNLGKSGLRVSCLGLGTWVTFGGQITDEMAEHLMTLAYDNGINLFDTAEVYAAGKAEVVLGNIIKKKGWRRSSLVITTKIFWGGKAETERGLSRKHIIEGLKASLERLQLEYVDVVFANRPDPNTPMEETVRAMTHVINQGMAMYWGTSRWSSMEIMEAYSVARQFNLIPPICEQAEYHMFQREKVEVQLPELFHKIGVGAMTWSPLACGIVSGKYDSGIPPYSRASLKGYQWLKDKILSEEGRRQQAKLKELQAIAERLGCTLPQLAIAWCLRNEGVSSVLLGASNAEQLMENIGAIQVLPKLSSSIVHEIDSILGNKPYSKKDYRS
Alpha-2C adrenergic receptor (Homo sapiens), sequence (P18825 whole entry, looked up): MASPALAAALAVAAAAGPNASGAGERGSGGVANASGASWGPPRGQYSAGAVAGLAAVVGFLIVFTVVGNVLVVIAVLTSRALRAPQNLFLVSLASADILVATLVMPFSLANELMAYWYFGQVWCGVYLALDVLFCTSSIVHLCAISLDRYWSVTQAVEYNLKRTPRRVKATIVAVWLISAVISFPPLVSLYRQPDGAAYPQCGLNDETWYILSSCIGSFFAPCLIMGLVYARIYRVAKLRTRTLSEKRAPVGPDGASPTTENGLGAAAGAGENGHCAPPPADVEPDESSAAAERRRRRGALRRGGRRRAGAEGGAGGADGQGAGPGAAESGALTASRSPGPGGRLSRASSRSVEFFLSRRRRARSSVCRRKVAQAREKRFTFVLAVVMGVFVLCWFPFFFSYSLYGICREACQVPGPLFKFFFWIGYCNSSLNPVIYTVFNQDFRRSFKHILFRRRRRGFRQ

For `Cc1ccc(-c2nnn(CC(=O)N(Cc3cccs3)C(C(=O)NC(C)(C)C)c3ccc(C)o3)n2)o1` (centres undefined), the cell count in experiment [1] worked out at 675. Further, the inhibition in experiment [1] is -4% (inactive); in experiment [3] it was -20.1% (inactive); in experiment [7] it was 16.3% (inactive); in experiment [8], 20.6% (inactive). Moreover, the inhibition of aggregation in experiment [2] is -2.3% (inactive). The values for the nuclei count in experiment [2] and in experiment [3] were 136% and 137%, respectively. For the same compound, the fluorescence slope in experiment [4] was -0.361 (inactive). Further, the NADPH fluorescence slope in experiment [5] was -2.9e-05 (inactive). Besides, the slope in experiment [6] was 0.00454 (inactive).
Consider `O=C(O)c1ccc(-c2ccc(O)c(F)c2)cc1`, for which the cell count in experiment [1] was 677. Besides, the inhibition is 1.3% (inactive) in experiment [1], -11.2% (inactive) in experiment [3], -3.64% (inactive) in experiment [7] and 17.3% (inactive) in experiment [8]. The inhibition of aggregation in experiment [2] is 11% (inactive). Also, the nuclei count in experiment [2] came out at 89.9%; in experiment [3], 104%. Further, in experiment [4], the fluorescence slope was -0.59 (inactive). Moreover, the NADPH fluorescence slope in experiment [5] was -4.3e-05 (inactive). In addition, in experiment [6], the slope was 0.0076 (inactive).
As for `c1cc(CNc2ccc3c(c2)OCO3)ccn1`, in experiment [1], the cell count came out at 240. For the same compound, the inhibition was -3.9% (inactive) in experiment [1], -91.7% (inactive) in experiment [3], -9.22% (inactive) in experiment [7] and 13.6% (inactive) in experiment [8]. Moreover, the inhibition of aggregation in experiment [2] is 17.7% (inactive). The nuclei count was 83.7% in experiment [2] and 112% in experiment [3]. Moreover, the fluorescence slope in experiment [4] was -0.48 (inactive). Also, in experiment [5], the NADPH fluorescence slope was -1.4e-05 (inactive). In experiment [6], the slope was 0.00585 (inactive).
Take `Cc1c(Cl)cccc1N1C(=O)c2ccccc2C1=O`: in experiment [1], the cell count was 275. Moreover, the inhibition in experiment [1] was 7.5% (inactive); in experiment [3], 16.9% (inactive); in experiment [7], -1.09% (inactive); in experiment [8], 15.5% (inactive). In addition, the inhibition of aggregation in experiment [2] is -0.9% (inactive). For the same compound, the nuclei count in experiment [2] stood at 90.5%; in experiment [3] it was 93.5%. For the same compound, the fluorescence slope in experiment [4] was -0.502 (inactive). In experiment [5], the NADPH fluorescence slope was -3.6e-05 (inactive). Moreover, the slope in experiment [6] is 0.00611 (inactive).
For `CCCCn1nc(C(=O)N2CCc3ccccc32)c2ccccc2c1=O`, in experiment [1], the cell count worked out at 423. Besides, the inhibition in experiment [1] was -9% (inactive); in experiment [3], 36.5% (inactive); in experiment [7], -1.51% (inactive); in experiment [8], 20.2% (inactive). The inhibition of aggregation in experiment [2] was -20.9% (inactive). In addition, the nuclei count came out at 112% in experiment [2] and 41.8% in experiment [3]. Besides, in experiment [4], the fluorescence slope was -0.473 (inactive). In experiment [5], the NADPH fluorescence slope was 2e-05 (inactive). Also, in experiment [6], the slope is 0.0045 (inactive).
With `CCCC(=O)Nc1ccc2oc(-c3cccnc3)nc2c1`, the cell count in experiment [1] is 330. Further, the inhibition in experiment [1] was -1.1% (inactive); in experiment [3], -1.9% (inactive); in experiment [7] it was -23.4% (inactive); in experiment [8], -96.1% (inactive). For the same compound, the inhibition of aggregation in experiment [2] is 18.2% (inactive). Besides, the nuclei count in experiment [2] came out at 82.7%; in experiment [3], 62.2%. Moreover, the fluorescence slope in experiment [4] is -0.332 (inactive). Further, the NADPH fluorescence slope in experiment [5] was -1.1e-05 (inactive). Further, in experiment [6], the slope was 0.00331 (inactive).
For the compound `Cc1ccc(NC(=O)CSc2nnc(CNC(=O)c3c(F)cccc3Cl)o2)cc1`, the cell count in experiment [1] amounted to 645. Also, the inhibition is -10% (inactive) in experiment [1], -49% (inactive) in experiment [3], 1.9% (inactive) in experiment [7] and 10.9% (inactive) in experiment [8]. Moreover, the inhibition of aggregation in experiment [2] was -19.6% (inactive). Moreover, the figures for the nuclei count in experiment [2] and in experiment [3] were 108% and 118%, respectively. Also, the fluorescence slope in experiment [4] is -0.346 (inactive). The NADPH fluorescence slope in experiment [5] was -7.5e-06 (inactive). Further, the slope in experiment [6] is 0.00601 (inactive).
Take `CCOC(=O)c1[nH]c(CSc2nnc(-c3ccncc3)n2CCOC)c(C(=O)OCC)c1C`: in experiment [1], the cell count worked out at 368. For the same compound, the inhibition in experiment [1] was 1.1% (inactive); in experiment [3] it was -89.1% (inactive); in experiment [7] it was 8.8% (inactive); in experiment [8] it was 11.1% (inactive). The inhibition of aggregation in experiment [2] is -5.7% (inactive). Moreover, the nuclei count amounted to 107% in experiment [2] and 127% in experiment [3]. For the same compound, in experiment [4], the fluorescence slope is -0.486 (inactive). Moreover, the NADPH fluorescence slope in experiment [5] is 1.9e-05 (inactive). In addition, the slope in experiment [6] was 0.00635 (inactive).
Regarding `COc1ccc(C2CC(c3ccccc3)Nc3nc(NC(=O)c4cccs4)nn32)cc1` (centres undefined), the cell count in experiment [1] came out at 413. For the same compound, the inhibition is 1.4% (inactive) in experiment [1], -156% (inactive) in experiment [3], 18.4% (inactive) in experiment [7] and 25.3% (inactive) in experiment [8]. The inhibition of aggregation in experiment [2] was -6.8% (inactive). Also, the results for the nuclei count in experiment [2] and in experiment [3] were 102% and 112%, respectively. The fluorescence slope in experiment [4] was -0.372 (inactive). The NADPH fluorescence slope in experiment [5] was -7.5e-05 (inactive). The slope in experiment [6] was 0.00554 (inactive).
For the compound `CSc1nc2ccccc2c(=O)n1N`, in experiment [1], the cell count came out at 618. For the same compound, the inhibition in experiment [1] is 7.8% (inactive); in experiment [3], 28.4% (inactive); in experiment [7], 13% (inactive); in experiment [8], 19% (inactive). For the same compound, the inhibition of aggregation in experiment [2] was 12.4% (inactive). Moreover, the nuclei count in experiment [2] came to 90.5%; in experiment [3] it was 84.2%. The fluorescence slope in experiment [4] is -0.404 (inactive). In addition, the NADPH fluorescence slope in experiment [5] was -1.3e-05 (inactive). In addition, the slope in experiment [6] is 0.00832 (inactive).
On to `COc1cccc(/C=N/n2cnnc2)c1OCc1ccccc1`, for which, in experiment [1], the cell count came to 473. Further, the inhibition in experiment [1] was -2.6% (inactive); in experiment [3], 2.5% (inactive); in experiment [7], 20.5% (inactive); in experiment [8], 12.5% (inactive). Besides, the inhibition of aggregation in experiment [2] was -7% (inactive). Moreover, the nuclei count in experiment [2] was 104%; in experiment [3], 109%. Also, the fluorescence slope in experiment [4] was -0.448 (inactive). For the same compound, the NADPH fluorescence slope in experiment [5] was 1.1e-05 (inactive). For the same compound, the slope in experiment [6] was 0.00389 (inactive).
For the compound `Cc1ccc2cc(CN(Cc3ccc(F)cc3)Cc3nnnn3C3CCCC3)c(=O)[nH]c2c1`, the cell count in experiment [1] amounted to 702. Moreover, the inhibition in experiment [1] is -10.8% (inactive); in experiment [3], -40.7% (inactive); in experiment [7], 10.6% (inactive); in experiment [8], 13.8% (inactive). Also, in experiment [2], the inhibition of aggregation was -13.3% (inactive). Moreover, the nuclei count in experiment [2] stood at 103%; in experiment [3], 98.8%. Moreover, the fluorescence slope in experiment [4] was -0.311 (inactive). Besides, the NADPH fluorescence slope in experiment [5] was -4.1e-05 (inactive). In addition, the slope in experiment [6] was 0.00514 (inactive).
On to `COc1ccc(-c2ccc(=O)n(Cc3cc(=O)n4ccccc4n3)n2)cc1`, for which the cell count in experiment [1] was found to be 789. Besides, the inhibition in experiment [1] is -6.4% (inactive); in experiment [3] it was -101% (inactive); in experiment [7], 7.67% (inactive); in experiment [8], 12.2% (inactive). In addition, in experiment [2], the inhibition of aggregation was -19.1% (inactive). Besides, the figures for the nuclei count in experiment [2] and in experiment [3] were 99.5% and 140%, respectively. Also, in experiment [4], the fluorescence slope was -0.108 (inactive). In addition, the NADPH fluorescence slope in experiment [5] is -3.8e-05 (inactive). In experiment [6], the slope was 0.00509 (inactive).
`O=S(=O)(c1ccccc1)N(Cc1nc(-c2ccccc2)no1)C1CCCCC1`: the cell count in experiment [1] was found to be 446. Moreover, the inhibition in experiment [1] is 2% (inactive); in experiment [3], -57.4% (inactive); in experiment [7] it was 16.6% (inactive); in experiment [8], 30.8% (inactive). The inhibition of aggregation in experiment [2] was 5.6% (inactive). Besides, the values for the nuclei count in experiment [2] and in experiment [3] were 76.3% and 96.2%, respectively. Further, the fluorescence slope in experiment [4] was -0.461 (inactive). In experiment [5], the NADPH fluorescence slope was -1.2e-05 (inactive). Further, the slope in experiment [6] was 0.00919 (inactive).
